What was measured:
Assay in all cases: log2 ratio of Biotin-Ahx-Ub-VS probe labelling (fragment/DMSO); higher = less target engagement (more negative = stronger competition), active = hit call of the paper (q ≤ 0.05, log2 ratio ≤ -1)
Settings in all cases: compound concentration: 200 uM; treatment time: 3 h
USP42 = target: T1, USP42 (UniProt Q9H9J4)
T1 sequence (whole entry): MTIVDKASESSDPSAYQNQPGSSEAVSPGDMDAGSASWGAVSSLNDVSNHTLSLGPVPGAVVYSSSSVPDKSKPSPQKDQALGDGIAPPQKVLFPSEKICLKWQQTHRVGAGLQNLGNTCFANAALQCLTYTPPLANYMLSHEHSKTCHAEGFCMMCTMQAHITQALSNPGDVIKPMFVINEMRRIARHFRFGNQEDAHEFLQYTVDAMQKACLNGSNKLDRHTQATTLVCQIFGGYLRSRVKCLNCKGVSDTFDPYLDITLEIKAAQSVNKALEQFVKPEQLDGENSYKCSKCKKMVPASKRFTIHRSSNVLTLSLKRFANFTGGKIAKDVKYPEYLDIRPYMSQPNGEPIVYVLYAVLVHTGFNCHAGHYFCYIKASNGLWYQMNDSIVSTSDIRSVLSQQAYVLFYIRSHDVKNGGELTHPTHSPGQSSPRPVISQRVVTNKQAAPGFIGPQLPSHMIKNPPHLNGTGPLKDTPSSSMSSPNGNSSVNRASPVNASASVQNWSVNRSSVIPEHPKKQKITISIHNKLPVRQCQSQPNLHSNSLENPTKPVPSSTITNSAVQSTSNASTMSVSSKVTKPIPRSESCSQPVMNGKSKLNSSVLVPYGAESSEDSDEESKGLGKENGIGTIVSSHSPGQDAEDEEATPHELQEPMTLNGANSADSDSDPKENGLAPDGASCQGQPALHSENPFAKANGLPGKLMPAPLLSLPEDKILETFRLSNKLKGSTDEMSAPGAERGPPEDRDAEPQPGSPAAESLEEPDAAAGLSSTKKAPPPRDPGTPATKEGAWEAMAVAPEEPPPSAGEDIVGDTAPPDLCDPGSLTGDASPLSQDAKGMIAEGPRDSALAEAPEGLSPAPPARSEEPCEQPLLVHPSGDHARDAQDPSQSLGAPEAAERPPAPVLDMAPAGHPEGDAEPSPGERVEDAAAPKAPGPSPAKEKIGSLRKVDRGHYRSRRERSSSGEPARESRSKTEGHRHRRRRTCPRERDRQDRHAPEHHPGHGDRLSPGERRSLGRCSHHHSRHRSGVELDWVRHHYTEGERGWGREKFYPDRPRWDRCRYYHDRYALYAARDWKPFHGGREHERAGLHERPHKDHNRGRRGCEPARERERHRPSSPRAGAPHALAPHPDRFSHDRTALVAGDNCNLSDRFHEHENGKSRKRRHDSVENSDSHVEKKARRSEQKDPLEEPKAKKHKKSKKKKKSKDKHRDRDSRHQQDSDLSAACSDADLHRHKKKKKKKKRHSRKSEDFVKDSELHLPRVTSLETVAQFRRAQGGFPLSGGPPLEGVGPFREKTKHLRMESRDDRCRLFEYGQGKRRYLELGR
In short: (§1)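 HEK293T lysate, 495 µg per sample in Tris/CHAPS/IGEPAL buffer with protease inhibitors, was treated in triplicate with fragment at 200 µM or vehicle for 3 h and then with Biotin-Ahx-Ub-VS at 0.5 µM final for 1 h. Labelled DUBs were NeutrAvidin-enriched, digested with LysC and trypsin, and run by diaPASEF LC-MS/MS. Spectronaut label-free quantities were global-median-normalised, and values are average log2 fragment/vehicle ratios by unpaired t-test on proteins with ≥2 unique peptides.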

USP46 = USP46 (UniProt P62068)
In short: as §1

USP47 = target: T2, USP47 (UniProt Q96K76)
T2 sequence (whole entry): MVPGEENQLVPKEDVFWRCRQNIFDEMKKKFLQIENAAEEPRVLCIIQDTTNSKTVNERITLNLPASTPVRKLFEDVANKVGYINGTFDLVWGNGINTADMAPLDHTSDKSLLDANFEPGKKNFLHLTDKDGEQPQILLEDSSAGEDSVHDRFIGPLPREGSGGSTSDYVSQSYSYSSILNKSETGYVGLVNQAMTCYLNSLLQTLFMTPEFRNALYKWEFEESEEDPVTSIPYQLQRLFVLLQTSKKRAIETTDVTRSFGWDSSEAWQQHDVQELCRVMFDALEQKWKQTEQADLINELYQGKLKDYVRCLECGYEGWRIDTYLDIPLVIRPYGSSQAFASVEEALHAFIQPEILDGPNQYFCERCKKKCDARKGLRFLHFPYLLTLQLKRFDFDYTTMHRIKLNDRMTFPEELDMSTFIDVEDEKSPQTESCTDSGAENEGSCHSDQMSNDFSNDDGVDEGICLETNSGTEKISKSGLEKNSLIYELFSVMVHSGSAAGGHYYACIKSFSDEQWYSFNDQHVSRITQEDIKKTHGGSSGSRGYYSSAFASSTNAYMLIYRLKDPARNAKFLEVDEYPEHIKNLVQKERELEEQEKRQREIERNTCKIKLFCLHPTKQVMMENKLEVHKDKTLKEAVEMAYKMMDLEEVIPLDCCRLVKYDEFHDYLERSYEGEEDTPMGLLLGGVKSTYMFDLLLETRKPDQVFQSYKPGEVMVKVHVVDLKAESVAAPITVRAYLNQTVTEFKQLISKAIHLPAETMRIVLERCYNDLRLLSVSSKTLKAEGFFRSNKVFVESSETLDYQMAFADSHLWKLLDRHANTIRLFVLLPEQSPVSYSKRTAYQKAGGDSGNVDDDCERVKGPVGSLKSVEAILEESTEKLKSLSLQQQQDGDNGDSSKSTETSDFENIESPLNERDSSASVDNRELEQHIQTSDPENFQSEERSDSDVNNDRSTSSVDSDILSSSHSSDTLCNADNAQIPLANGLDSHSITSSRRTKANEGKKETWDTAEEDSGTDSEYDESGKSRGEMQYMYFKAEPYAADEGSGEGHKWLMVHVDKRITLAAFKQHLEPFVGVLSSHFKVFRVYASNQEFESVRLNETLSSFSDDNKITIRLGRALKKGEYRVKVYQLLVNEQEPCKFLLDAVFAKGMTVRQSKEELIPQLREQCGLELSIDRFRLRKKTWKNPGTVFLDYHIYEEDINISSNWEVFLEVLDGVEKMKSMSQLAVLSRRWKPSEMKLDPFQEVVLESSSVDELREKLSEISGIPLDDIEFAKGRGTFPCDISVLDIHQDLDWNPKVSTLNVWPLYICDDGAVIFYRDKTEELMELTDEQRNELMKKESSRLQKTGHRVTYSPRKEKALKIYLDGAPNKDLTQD
In short: as §1

USP48 = target: T3, USP48 (UniProt Q86UV5)
T3 sequence (whole entry): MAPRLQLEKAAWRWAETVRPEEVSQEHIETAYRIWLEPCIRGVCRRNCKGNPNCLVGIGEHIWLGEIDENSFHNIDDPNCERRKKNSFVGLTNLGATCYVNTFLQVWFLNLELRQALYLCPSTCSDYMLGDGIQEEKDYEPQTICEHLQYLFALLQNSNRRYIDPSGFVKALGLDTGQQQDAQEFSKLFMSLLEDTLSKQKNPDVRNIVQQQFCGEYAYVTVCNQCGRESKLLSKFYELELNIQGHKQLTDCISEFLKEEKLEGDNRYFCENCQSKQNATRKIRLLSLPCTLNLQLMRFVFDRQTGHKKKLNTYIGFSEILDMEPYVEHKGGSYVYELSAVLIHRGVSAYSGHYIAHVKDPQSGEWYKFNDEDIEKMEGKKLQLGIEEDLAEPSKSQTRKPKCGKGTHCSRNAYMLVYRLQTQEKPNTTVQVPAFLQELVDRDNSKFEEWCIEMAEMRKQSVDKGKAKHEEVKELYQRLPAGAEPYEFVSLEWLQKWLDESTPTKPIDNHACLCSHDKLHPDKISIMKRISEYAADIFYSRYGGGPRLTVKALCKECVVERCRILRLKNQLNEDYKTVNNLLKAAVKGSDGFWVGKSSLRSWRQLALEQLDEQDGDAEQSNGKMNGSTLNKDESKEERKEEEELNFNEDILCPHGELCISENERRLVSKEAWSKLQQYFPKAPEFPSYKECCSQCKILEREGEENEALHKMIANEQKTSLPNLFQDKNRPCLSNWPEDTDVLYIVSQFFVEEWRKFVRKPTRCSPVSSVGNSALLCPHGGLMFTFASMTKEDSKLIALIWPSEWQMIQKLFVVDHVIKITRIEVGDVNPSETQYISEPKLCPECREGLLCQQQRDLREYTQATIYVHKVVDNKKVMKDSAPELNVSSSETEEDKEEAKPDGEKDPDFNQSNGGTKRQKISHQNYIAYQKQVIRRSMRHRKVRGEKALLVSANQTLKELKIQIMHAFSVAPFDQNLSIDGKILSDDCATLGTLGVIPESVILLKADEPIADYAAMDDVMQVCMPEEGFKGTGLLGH
In short: as §1

USP5 = target: T4, USP5 (UniProt P45974)
T4 sequence (whole entry): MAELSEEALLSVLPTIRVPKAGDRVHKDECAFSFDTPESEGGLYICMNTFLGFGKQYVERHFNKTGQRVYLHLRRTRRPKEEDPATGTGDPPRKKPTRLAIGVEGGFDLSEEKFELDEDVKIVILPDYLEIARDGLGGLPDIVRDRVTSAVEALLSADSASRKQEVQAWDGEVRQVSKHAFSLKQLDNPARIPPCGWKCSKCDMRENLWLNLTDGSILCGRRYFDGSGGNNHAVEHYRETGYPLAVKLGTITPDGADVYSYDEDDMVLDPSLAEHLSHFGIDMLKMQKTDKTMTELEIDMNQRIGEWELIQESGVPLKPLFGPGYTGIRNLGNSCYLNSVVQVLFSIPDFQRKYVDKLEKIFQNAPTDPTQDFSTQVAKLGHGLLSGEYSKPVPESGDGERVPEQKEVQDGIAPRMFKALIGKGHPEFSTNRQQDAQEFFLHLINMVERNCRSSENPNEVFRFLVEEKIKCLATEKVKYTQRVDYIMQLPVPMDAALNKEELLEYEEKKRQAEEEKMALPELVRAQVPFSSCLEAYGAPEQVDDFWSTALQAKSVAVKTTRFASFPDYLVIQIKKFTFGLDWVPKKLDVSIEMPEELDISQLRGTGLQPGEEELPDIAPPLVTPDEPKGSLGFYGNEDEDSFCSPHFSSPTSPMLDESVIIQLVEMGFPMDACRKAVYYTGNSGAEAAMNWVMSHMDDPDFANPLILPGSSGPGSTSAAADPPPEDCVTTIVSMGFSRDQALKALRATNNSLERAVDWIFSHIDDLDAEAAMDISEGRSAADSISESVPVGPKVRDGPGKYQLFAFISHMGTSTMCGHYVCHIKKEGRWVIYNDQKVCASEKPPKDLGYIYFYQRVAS
In short: as §1

USP54 = USP54 (UniProt Q70EL1)
In short: as §1

USP7 = USP7 (UniProt Q93009)
In short: as §1

USP8 = target: T5, USP8 (UniProt P40818)
T5 sequence (whole entry): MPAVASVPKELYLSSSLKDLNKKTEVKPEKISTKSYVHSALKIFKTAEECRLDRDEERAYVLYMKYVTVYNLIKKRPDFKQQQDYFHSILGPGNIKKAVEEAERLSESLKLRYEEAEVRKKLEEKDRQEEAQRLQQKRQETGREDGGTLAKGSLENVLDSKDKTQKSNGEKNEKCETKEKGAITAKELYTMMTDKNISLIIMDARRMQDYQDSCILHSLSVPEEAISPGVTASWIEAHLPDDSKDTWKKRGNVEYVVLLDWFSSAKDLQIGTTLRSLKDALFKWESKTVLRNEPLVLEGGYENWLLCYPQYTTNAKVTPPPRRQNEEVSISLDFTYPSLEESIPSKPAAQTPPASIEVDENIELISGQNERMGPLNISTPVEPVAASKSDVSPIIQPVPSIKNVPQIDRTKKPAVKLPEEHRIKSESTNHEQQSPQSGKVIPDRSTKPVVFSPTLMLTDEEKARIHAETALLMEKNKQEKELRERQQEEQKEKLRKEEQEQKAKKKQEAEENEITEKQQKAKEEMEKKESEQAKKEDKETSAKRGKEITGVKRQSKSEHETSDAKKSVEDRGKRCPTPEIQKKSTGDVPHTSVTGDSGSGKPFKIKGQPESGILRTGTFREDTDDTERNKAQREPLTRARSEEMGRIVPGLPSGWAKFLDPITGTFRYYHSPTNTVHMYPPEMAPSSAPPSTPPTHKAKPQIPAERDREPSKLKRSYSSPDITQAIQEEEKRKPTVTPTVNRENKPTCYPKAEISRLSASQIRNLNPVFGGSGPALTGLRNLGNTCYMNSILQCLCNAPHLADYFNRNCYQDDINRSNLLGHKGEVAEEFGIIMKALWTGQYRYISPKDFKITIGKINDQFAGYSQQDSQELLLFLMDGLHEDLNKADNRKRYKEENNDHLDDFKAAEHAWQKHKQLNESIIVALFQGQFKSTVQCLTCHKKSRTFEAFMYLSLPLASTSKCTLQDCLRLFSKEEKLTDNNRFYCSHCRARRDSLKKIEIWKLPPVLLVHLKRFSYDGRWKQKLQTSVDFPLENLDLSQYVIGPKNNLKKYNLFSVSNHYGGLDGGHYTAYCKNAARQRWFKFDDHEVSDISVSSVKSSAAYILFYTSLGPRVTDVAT
In short: as §1

USP9X = USP9X (UniProt Q93008)
In short: as §1

UniProt O00487 = target: UniProt O00487
In short: as §1

Measured: log2 ratio of Biotin-Ahx-Ub-VS probe labelling

USP46, sequence (P62068 whole entry): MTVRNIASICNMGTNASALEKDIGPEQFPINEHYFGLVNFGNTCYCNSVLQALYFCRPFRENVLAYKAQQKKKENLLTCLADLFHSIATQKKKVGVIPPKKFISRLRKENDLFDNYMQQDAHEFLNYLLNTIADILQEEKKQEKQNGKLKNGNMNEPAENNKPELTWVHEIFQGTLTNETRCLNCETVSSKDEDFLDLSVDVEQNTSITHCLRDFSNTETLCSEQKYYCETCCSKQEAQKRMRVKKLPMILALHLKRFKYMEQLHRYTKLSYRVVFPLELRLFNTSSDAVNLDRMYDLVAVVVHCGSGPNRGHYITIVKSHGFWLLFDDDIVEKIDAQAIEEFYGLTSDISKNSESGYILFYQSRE
UniProt O00487, sequence (O00487 whole entry): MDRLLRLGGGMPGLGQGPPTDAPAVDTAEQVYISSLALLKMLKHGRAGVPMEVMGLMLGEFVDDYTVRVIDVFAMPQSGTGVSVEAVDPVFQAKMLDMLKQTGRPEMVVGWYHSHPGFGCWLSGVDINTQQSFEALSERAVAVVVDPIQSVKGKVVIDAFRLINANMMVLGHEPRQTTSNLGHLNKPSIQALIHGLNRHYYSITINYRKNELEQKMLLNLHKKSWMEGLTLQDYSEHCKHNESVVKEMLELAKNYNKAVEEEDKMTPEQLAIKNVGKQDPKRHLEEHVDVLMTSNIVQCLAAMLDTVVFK
USP54, sequence (Q70EL1 whole entry): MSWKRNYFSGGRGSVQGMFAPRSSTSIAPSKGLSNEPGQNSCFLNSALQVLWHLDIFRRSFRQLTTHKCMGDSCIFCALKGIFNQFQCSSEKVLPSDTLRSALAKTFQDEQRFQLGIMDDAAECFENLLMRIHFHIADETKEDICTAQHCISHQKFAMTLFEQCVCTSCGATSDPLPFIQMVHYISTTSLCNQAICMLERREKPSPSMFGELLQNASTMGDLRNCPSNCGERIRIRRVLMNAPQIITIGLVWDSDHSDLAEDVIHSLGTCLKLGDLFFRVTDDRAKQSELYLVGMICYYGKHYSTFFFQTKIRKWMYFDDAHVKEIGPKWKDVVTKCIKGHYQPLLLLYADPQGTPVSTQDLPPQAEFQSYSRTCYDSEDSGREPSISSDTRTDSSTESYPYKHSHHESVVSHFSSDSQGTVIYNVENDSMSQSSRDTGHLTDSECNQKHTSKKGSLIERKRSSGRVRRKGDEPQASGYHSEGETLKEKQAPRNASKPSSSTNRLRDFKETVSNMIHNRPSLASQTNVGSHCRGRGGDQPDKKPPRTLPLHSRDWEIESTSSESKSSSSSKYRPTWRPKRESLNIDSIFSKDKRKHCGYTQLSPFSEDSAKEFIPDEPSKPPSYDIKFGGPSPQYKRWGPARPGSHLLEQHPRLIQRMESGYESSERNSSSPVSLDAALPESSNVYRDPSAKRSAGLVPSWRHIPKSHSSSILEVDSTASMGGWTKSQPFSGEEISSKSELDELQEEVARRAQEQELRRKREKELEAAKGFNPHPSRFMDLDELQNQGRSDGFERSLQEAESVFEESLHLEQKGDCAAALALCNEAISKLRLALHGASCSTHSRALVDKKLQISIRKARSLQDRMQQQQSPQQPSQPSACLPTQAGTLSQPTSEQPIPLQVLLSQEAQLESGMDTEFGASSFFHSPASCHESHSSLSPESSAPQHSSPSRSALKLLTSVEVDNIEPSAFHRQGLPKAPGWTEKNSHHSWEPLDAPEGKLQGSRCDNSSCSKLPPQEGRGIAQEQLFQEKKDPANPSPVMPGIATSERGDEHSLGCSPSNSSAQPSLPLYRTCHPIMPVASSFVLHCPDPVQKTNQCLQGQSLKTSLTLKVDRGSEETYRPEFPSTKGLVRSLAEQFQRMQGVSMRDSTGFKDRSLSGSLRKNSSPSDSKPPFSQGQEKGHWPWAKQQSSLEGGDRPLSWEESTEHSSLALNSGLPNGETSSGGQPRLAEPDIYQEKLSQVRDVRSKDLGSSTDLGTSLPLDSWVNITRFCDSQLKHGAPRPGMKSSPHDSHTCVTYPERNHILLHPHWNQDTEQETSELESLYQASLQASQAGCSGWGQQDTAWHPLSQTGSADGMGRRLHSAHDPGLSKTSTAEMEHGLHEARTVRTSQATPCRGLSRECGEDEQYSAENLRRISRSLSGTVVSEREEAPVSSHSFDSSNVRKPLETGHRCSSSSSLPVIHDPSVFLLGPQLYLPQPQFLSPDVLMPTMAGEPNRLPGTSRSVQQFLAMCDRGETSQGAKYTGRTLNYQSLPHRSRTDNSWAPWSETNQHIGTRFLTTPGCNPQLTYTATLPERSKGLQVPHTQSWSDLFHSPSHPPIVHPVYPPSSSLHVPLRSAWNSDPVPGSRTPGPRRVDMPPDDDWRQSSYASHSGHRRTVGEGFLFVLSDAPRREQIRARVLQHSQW
USP9X, sequence (Q93008 whole entry): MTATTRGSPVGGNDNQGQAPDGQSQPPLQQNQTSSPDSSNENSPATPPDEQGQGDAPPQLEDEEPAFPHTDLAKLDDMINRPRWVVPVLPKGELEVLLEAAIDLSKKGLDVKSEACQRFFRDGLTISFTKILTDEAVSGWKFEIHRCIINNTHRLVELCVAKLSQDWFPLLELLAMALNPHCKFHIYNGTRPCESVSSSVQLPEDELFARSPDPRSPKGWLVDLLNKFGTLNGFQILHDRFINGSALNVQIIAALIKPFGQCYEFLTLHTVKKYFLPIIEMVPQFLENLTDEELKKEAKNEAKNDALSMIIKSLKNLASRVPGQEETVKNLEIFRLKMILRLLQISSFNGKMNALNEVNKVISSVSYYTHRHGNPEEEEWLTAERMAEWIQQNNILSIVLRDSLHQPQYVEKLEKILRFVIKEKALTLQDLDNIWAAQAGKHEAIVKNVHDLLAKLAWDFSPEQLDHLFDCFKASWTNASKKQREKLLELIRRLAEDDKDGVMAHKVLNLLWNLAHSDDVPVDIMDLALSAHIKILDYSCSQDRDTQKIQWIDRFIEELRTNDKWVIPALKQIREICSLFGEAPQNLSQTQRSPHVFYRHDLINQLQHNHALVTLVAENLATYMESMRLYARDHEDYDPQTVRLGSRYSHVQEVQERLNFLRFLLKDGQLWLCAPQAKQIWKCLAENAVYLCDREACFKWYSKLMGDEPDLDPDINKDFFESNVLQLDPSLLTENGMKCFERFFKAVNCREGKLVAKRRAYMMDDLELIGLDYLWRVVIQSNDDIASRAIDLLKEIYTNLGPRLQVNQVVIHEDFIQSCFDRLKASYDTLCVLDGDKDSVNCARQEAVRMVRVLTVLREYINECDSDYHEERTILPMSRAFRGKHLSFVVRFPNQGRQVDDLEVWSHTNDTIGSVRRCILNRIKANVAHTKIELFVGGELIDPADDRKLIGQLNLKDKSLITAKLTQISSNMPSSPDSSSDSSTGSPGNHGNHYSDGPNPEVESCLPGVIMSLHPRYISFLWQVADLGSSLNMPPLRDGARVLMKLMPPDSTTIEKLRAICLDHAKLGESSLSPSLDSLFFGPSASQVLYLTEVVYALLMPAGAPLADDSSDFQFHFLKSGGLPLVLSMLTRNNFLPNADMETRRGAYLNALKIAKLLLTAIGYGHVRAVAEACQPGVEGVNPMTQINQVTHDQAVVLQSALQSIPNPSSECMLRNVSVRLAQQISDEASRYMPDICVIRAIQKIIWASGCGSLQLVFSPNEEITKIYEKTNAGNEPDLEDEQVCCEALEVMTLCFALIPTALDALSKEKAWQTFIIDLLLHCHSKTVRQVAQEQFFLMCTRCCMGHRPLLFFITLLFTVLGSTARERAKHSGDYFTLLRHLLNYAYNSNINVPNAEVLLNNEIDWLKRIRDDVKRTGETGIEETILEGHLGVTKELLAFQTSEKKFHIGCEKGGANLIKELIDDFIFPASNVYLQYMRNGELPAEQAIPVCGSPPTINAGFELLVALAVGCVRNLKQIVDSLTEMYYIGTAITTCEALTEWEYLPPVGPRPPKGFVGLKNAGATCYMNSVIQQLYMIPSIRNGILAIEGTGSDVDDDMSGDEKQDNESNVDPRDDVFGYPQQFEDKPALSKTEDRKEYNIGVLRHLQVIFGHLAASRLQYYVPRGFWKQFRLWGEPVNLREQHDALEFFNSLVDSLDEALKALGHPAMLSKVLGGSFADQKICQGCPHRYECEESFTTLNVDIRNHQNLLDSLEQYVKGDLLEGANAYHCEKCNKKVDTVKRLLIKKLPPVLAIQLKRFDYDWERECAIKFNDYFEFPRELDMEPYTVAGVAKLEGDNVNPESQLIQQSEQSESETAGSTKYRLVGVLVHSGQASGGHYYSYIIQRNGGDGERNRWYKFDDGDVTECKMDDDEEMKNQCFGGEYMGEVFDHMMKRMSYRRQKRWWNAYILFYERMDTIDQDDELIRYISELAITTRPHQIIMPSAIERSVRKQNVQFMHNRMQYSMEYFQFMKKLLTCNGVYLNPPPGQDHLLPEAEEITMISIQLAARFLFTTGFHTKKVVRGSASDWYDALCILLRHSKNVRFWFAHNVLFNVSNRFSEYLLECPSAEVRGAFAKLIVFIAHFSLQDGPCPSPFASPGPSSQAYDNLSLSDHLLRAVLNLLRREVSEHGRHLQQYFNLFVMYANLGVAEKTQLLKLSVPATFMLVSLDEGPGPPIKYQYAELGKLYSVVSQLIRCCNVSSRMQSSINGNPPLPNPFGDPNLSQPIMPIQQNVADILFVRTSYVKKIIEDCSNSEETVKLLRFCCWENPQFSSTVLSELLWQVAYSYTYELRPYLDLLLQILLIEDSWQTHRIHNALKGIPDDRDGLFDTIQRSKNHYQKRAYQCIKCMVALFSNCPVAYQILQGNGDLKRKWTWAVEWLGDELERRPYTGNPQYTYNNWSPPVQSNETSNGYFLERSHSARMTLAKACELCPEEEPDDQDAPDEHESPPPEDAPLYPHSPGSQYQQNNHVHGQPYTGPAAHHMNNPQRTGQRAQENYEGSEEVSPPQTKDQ

O=C(CCl)NCc1ccc(N2CCOCC2)nc1
inactive: USP42 -0.0847 | USP46 0.0882 | USP47 -0.466 | USP48 -0.188 | USP5 -0.217 | USP54 0.658 | USP7 -0.147 | USP8 -0.289 | USP9X -0.26 | UniProt O00487 -0.226

Reference: the supplement of paper PMC11732987, “Enantioselective OTUD7B fragment discovery through chemoproteomics screening and high-throughput optimisation” (Communications Chemistry, 2025)
